{"source": "PubChem BioAssay", "note": "The source made the active and inactive calls. Note: test concentration not given here."}
{"experiment": "basal HepG2 mitochondrial membrane potential changes, profiling panel, cell-based, JC-1 fluorescence, 24 h, 100 nL compound (AID 1167)", "details": "higher = more signal"}
{"compound": "C=C(CC1([C@@H](NP(=O)(c2ccccc2)c2ccccc2)[C@H]2C[C@@H]2CCCC)CC1)c1ccccc1", "z-score": -2.48}
{"compound": "CC[C@@H]1C=C(C(=O)O)[C@H](c2ccc(Br)cc2)N1S(=O)(=O)c1ccc(C)cc1", "z-score": -0.131}
{"compound": "C=C(CCCC)/C(=C/C[C@H](OC(C)=O)c1ccccc1OCCO)c1cc(C(=O)OC)ccc1OC", "z-score": 2.79}
{"compound": "COC(=O)[C@@]1(Cc2ccc(OC)cc2)[C@H]2c3cc(C(=O)N(C)C)n(C)c3C[C@H]2CN1C(=O)c1ccccc1", "z-score": 2.66}
{"compound": "CN(C)CCCCCCNC(=O)[C@H]1C[C@H]2C(=O)N[C@@H](CCCCN)C(=O)N2[C@H]1c1cccc(OCCO)c1", "z-score": 0.272}
{"compound": "NC(=O)NCC#Cc1ccc2c(c1)[C@]1(C(=O)N2)[C@H](c2ccccc2OCCO)N2[C@H](c3ccccc3)[C@H](c3ccccc3)OC(=O)[C@H]2[C@@H]1C(=O)Nc1nc2ccccc2s1", "z-score": -2.78}
{"compound": "CC1CC/C=C\\[C@H]2OC34C=CCN(C(C)(C)C)C(=O)[C@H]3N(CCO)C(=O)[C@@H]4C2C(=O)O1", "note": "(some centres undefined)", "z-score": -0.669}
{"compound": "C=C(COC)/C(=C/C[C@H](OC(C)=O)c1ccc(CO)o1)c1cc(C(=O)OC)ccc1OC", "z-score": -0.527}
{"compound": "CNS(=O)(=O)c1ccc(C)cc1", "z-score": 0.384}
{"experiment": "basal 3T3-L1 adipocyte mitochondrial potential changes, profiling panel, cell-based, JC-1 fluorescence, 3T3-L1 adipocytes, 24 h, 100 nL compound (AID 1168)", "details": "JC-1 mitochondrial fluorescence, higher = more signal, called active from +8 up or from −8 down"}
{"compound": "O=C1NC(=O)C2C1C=CC(C(O)c1cc(C(F)(F)F)cc(C(F)(F)F)c1)N2Nc1ccccn1", "note": "(centres undefined)", "z-score": "-0.169 (inactive)"}
{"compound": "C=C(/C(=C/C[C@H](OC(C)=O)c1ccccc1OCCO)c1cnc2ccccc2c1)C(C)C", "z-score": "-1.34 (inactive)"}
{"compound": "COC(=O)[C@H](Cc1ccccc1)N1CC2=C[C@@H](C3CC3)n3c(=O)n(C)c(=O)n3[C@H]2[C@@H]1[C@@H](O)Cc1ccccc1", "z-score": "-1.06 (inactive)"}
{"compound": "CC(=O)n1cc(C(O)C2C=CC3C(=O)N(c4ccccc4)C(=O)C3N2Nc2ccc([N+](=O)[O-])cc2)c2ccccc21", "note": "(centres undefined)", "z-score": "-1.2 (inactive)"}
{"compound": "CN1C=C(C(=O)OCCS(C)(=O)=O)C(C(=O)OCCS(C)(=O)=O)=CC(c2ccc(CO)cc2)=CC1C1CC1", "note": "(centres undefined)", "z-score": "-0.9 (inactive)"}
{"compound": "COC(=O)[C@]1(CCC(=O)OC(C)(C)C)N=C(c2ccc(OCCCO)cc2)O[C@@H]1c1ccccc1CN=[N+]=[N-]", "z-score": "-0.718 (inactive)"}
{"compound": "C=CCNC(=O)[C@@H]1[C@H]2C(=O)O[C@H](c3ccccc3)[C@H](c3ccccc3)N2[C@H](c2ccc(OCCO)cc2)[C@@]12C(=O)Nc1ccc(C#CCC(C(=O)OC)C(=O)OC)cc12", "z-score": "1.39 (inactive)"}
{"compound": "COC(=O)C(CC#Cc1ccc2c(c1)[C@]1(C(=O)N2)[C@H](c2ccc(OCCO)cc2)N2[C@H](c3ccccc3)[C@H](c3ccccc3)OC(=O)[C@H]2[C@@H]1C(=O)N1CCc2cc(OC)c(OC)cc2C1)C(=O)OC", "z-score": "-0.0627 (inactive)"}
{"compound": "NC(=O)N1C(=O)C2C(C1=O)C1C=C(c3ccc(CO)cc3)C2C(c2cccs2)N1Cc1cccc(OC(F)(F)F)c1", "note": "(centres undefined)", "z-score": "0.863 (inactive)"}
{"compound": "C=CCC(OC(C)=O)[C@@H]1[C@@H](N(Cc2ccc(-c3ccccc3)cc2)C(=O)c2cccc3ccccc23)c2cc(OCCCO)ccc2N1C(=O)c1ccc(-c2ccccc2)cc1", "note": "(some centres undefined)", "z-score": "0.266 (inactive)"}
{"compound": "COc1cc(NN2C(C(O)c3ccco3)C=CC3C(=O)N(c4ccccc4)C(=O)C32)cc(OC)c1OC", "note": "(centres undefined)", "z-score": "-0.967 (inactive)"}
{"compound": "CC(C)[Si]1(C(C)C)O[C@@H](c2ccccc2)c2cc(-c3ccc(-c4ccc(Cl)c(Cl)c4)o3)nc(-c3ccccc3)c21", "z-score": "-1.06 (inactive)"}
{"compound": "CCOC(=O)C[C@H]1[C@H](OC(=O)c2ccc(C(=O)c3ccccc3)cc2)[C@@H](NC(=O)c2ccc3ccccc3n2)c2cc(OCCCO)ccc2N1C(=O)c1ccccc1", "z-score": "-0.966 (inactive)"}
{"compound": "CC(C)C(O)C1C=CC2C(=O)NC(=O)C2N1Nc1ccc(Cl)cc1Cl", "note": "(centres undefined)", "z-score": "-1.12 (inactive)"}
{"compound": "COc1ccc(C#Cc2ccc3c(c2)[C@]2(C(=O)N3)[C@H](C(=O)Nc3nc4ccccc4s3)[C@H]3C(=O)O[C@H](c4ccccc4)[C@H](c4ccccc4)N3[C@@H]2c2ccc(O)cc2)cc1", "z-score": "-0.298 (inactive)"}
{"compound": "COC(=O)[C@@]1(Cc2ccccc2)N=C(c2ccc(OCCCO)cc2)O[C@H]1c1ccccc1", "z-score": "0.294 (inactive)"}
{"compound": "[N-]=[N+]=Nc1ccccc1[C@H]1OC(c2ccc(OCCCO)cc2)=N[C@@]1(CCS(=O)(=O)c1ccccc1)C(N)=O", "z-score": "-0.235 (inactive)"}
{"compound": "O=C1C[C@@](C(=O)NC2CC2)(c2ccc([N+](=O)[O-])cc2)[C@@H](c2ccc(CO)cc2I)N1C1CCCCC1", "z-score": "-0.604 (inactive)"}
{"compound": "COc1cc2c(cc1OC)CN(C(=O)[C@H]1[C@@H]3C(=O)O[C@@H](c4ccccc4)[C@@H](c4ccccc4)N3[C@@H](c3ccc(O)cc3)[C@]13C(=O)Nc1ccccc13)CC2", "z-score": "0.977 (inactive)"}
{"compound": "O=C1O[C@H](c2ccccc2)[C@H](c2ccccc2)N2[C@H]1[C@@H](C(=O)N1CCCCCCC1)[C@]1(C(=O)Nc3ccc(C#CC4=CCCCC4)cc31)[C@H]2c1ccc(OCCO)cc1", "z-score": "-5.35 (inactive)"}
{"compound": "COC(=O)[C@@]1(CCC(=O)OC(C)(C)C)N=C(c2ccc(OCCCO)cc2)O[C@H]1c1ccccc1N=[N+]=[N-]", "z-score": "0.581 (inactive)"}
{"compound": "O=C1C2C=CC(C(O)c3cc(C(F)(F)F)cc(C(F)(F)F)c3)N(n3cnnc3)C2C(=O)N1Cc1ccccc1", "note": "(centres undefined)", "z-score": "-1.62 (inactive)"}
{"compound": "CCCCCN1CC=CC23O[C@@H]4C=CCCOC(=O)C4[C@H]2C(=O)N(CCCCCO)[C@@H]3C1=O", "note": "(some centres undefined)", "z-score": "-0.0303 (inactive)"}
{"compound": "COc1ccc([Si](C)(C)[C@@H]2[C@@H](CCO)O[C@]3(C(=O)N(Cc4ccc(N(C=O)c5ccccc5)cc4)c4ccccc43)[C@H]2C)cc1", "z-score": "0.21 (inactive)"}
{"compound": "C=CCOC(=O)[C@H]1[C@@H]2C(=O)O[C@@H](c3ccccc3)[C@@H](c3ccccc3)N2[C@@H](c2ccc(OCCOC(=O)[C@H]3C[C@H]4C(=O)N[C@@H](CCCCNC(C)=O)C(=O)N4[C@H]3c3cccc(OCCO)c3)cc2)[C@]12C(=O)Nc1ccccc12", "z-score": "1.91 (inactive)"}
{"compound": "[N-]=[N+]=NCc1ccccc1C[C@]1(C(N)=O)COC(c2ccc(OCCCO)cc2)=N1", "z-score": "1.16 (inactive)"}
{"compound": "C=C(CC1([C@@H](NP(=O)(c2ccccc2)c2ccccc2)[C@H]2C[C@@H]2CCCC)CC1)c1ccccc1", "z-score": "-0.841 (inactive)"}
{"compound": "CC[C@@H]1C=C(C(=O)O)[C@H](c2ccc(Br)cc2)N1S(=O)(=O)c1ccc(C)cc1", "z-score": "-0.258 (inactive)"}
{"compound": "C=C(CCCC)/C(=C/C[C@H](OC(C)=O)c1ccccc1OCCO)c1cc(C(=O)OC)ccc1OC", "z-score": "0.63 (inactive)"}
{"compound": "COC(=O)[C@@]1(Cc2ccc(OC)cc2)[C@H]2c3cc(C(=O)N(C)C)n(C)c3C[C@H]2CN1C(=O)c1ccccc1", "z-score": "-0.536 (inactive)"}
{"compound": "CN(C)CCCCCCNC(=O)[C@H]1C[C@H]2C(=O)N[C@@H](CCCCN)C(=O)N2[C@H]1c1cccc(OCCO)c1", "z-score": "0.587 (inactive)"}
{"compound": "NC(=O)NCC#Cc1ccc2c(c1)[C@]1(C(=O)N2)[C@H](c2ccccc2OCCO)N2[C@H](c3ccccc3)[C@H](c3ccccc3)OC(=O)[C@H]2[C@@H]1C(=O)Nc1nc2ccccc2s1", "z-score": "2.99 (inactive)"}
{"compound": "CC1CC/C=C\\[C@H]2OC34C=CCN(C(C)(C)C)C(=O)[C@H]3N(CCO)C(=O)[C@@H]4C2C(=O)O1", "note": "(some centres undefined)", "z-score": "-0.354 (inactive)"}
{"compound": "C=C(COC)/C(=C/C[C@H](OC(C)=O)c1ccc(CO)o1)c1cc(C(=O)OC)ccc1OC", "z-score": "-0.29 (inactive)"}
{"compound": "CNS(=O)(=O)c1ccc(C)cc1", "z-score": "1 (inactive)"}
